Results published in PubChem BioAssay (NCI).
The panel holds about 79,000 compounds, 15% with a hit somewhere; the sample as a whole holds those more often. Unmarked numbers belong to inactive results. Active and inactive are the calls of the source. No stated cut-off is given here; in the data, active means growth inhibition above about 70%; inactive means the rest.

Key:
[1] = NCI Yeast Anticancer Drug Screen. Data for the rad50 strain (AID 155);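 further: 0% = growth of vehicle-only cultures of the same strain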; conditions: S. cerevisiae rad50 strain growth inhibition, stronger effect = higher value
Summary of the method: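 Relative growth inhibition (compound vs vehicle) was measured in yeast with a defined repair-gene alteration.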

[2] = NCI Yeast Anticancer Drug Screen. Data for the mec2-1 strain (AID 157); conditions: S. cerevisiae mec2-1 strain, stronger effect = higher value
Summary of the method: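 Using mec2-1 yeast: add compound, measure growth, express inhibition versus vehicle-treated cultures.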

[3] = NCI Yeast Anticancer Drug Screen. Data for the sgs1 mgt1 strain (AID 161);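 further: 0% = growth of cultures given vehicle only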; conditions: S. cerevisiae sgs1 mgt1 strain, stronger effect = higher value
Summary of the method: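 Yeast cells carrying a defined DNA-repair defect were exposed to test compounds. Growth inhibition was measured relative to vehicle-treated controls.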

[4] = NCI Yeast Anticancer Drug Screen. Data for the cln2 rad14 strain (AID 165);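 further: 0% = growth equal to vehicle treated cultures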; conditions: S. cerevisiae cln2 rad14 strain, stronger effect = higher value
Summary of the method: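 Yeast strain cln2 rad14, bearing defects in cell cycle control and DNA repair, serves as the test system; values reflect growth inhibition compared with vehicle.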

[5] = NCI Yeast Anticancer Drug Screen. Data for the bub3 strain (AID 167); conditions: S. cerevisiae bub3 mutant strain, stronger effect = higher value
Summary of the method: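 Screening used yeast with an engineered genetic alteration affecting cell cycle control. Compound-exposed cultures were compared with vehicle cultures, and reduced growth was taken as inhibition.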

[6] = NCI Yeast Anticancer Drug Screen. Data for the mlh1 rad18 strain (AID 175); conditions: S. cerevisiae mlh1 rad18 strain growth inhibition, stronger effect = higher value
Summary of the method: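 Steps: expose repair-defective yeast to compound; measure growth; express inhibition against vehicle-treated controls.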

[7] = at 5.0 µM (retest, dose inferred, filed as 0.5)
[8] = at 50.0 µM (retest, dose inferred, filed as 5.0)

Compound | growth inhibition [1, 7] | growth inhibition [1, 8] | growth inhibition ([1]; at 50.0 µM) | growth inhibition [2, 7] | growth inhibition [2, 8] | growth inhibition ([2]; at 50.0 µM) | growth inhibition [3, 7] | growth inhibition [3, 8] | growth inhibition ([3]; at 50.0 µM) | growth inhibition [4, 7] | growth inhibition [4, 8] | growth inhibition ([4]; at 50.0 µM) | growth inhibition [5, 7] | growth inhibition [5, 8] | growth inhibition ([5]; at 50.0 µM) | growth inhibition [6, 7] | growth inhibition [6, 8] | growth inhibition ([6]; at 50.0 µM)
CCCCCCCCCCCCCCC/C([O-])=N/[N+](C)(C)CC(C)O (stereo not given) | 98% (active) | 98% (active) | 90.9% (active) | 99% (active) | 98% (active) | 91.2% (active) | 99% (active) | 99% (active) | 92% (active) | 99% (active) | 98% (active) | 88.2% (active) | 99% (active) | 98% (active) | 91.5% (active) | 98% (active) | 97% (active) | 89.9% (active)
Nc1ccc2ccc3cccc4ccc1c2c34 | 1% | 98% (active) | 90.3% (active) | -37% | 98% (active) | 0.45% | 1% | 98% (active) | 48.5% | -1% | 99% (active) | 62.5% | -2% | 98% (active) | 23.8% | 1% | 97% (active) | 88.9% (active)
O=C1c2ccccc2C(=O)c2ncccc21 | 14% | 91% (active) | 96.3% (active) | 8% | 86% (active) | 94.4% (active) | 8% | 89% (active) | 93.3% (active) | -2% | 85% (active) | 86.5% (active) | 11% | 87% (active) | 91% (active) | 37% | 95% (active) | 97.8% (active)
CC(=O)OCC(C(N)=O)(c1ccccc1)c1ccccc1 | -5% | 1% | -2.6% | -2% | 2% | -10% | -1% | -5% | 12.8% | -5% | -3% | 91.5% (active) | -7% | -1% | 2.8% | -6% | -6% | 11%
Cc1ccc(C(=O)OCCN2CCOCC2)c([N+](=O)[O-])c1OCc1ccccc1 | 14% | 61% | 73.2% (active) | 18% | 46% | 63.4% | 13% | 81% (active) | 84.7% (active) | 11% | 28% | 6.7% | 11% | 65% | 68.5% | 10% | 58% | 78.3% (active)
CSC(=S)SC(SC)S(C)(=O)=O (stereo not given) | -7% | 0% | 98.5% (active) | -5% | -3% | 99.7% (active) | -5% | -16% | 99.3% (active) | 1% | 2% | 99.1% (active) | -5% | -11% | 99.5% (active) | -8% | -9% | 99.3% (active)
CCOC(=O)c1cc(NC(=O)c2cc(NC(=O)c3cc(NC(=O)c4c(-c5ccccc5)noc4C)cn3C)cn2C)cn1C | 3% | 56% | 50.3% | -3% | 54% | 56.8% | 2% | 86% (active) | 59.1% | -5% | 29% | 14.8% | -4% | 46% | 36.1% | 0% | 67% | 51.3%
CN(C)C=Nc1ccc2nonc2c1 | 15% | 24% | 10.2% | -15% | -7% | -3.55% | 12% | 16% | 3.4% | 19% | 23% | 7.8% | 15% | 13% | 4.1% | 8% | 10% | 0.9%
CN(C)c1ccc(C(c2ccc(N(C)C)cc2)c2cccc([N+](=O)[O-])c2)cc1 | -2% | -3% | -11.2% | -3% | -13% | 0.2% | -2% | -1% | -2.45% | -8% | -33% | 14.9% | 43% | 26% | 50.1% | -2% | -12% | 7.9%
C/C=C/c1ccc(OCC(=O)O)c(OC)c1 | -14% | -10% | 99% (active) | -9% | -18% | 98.2% (active) | 8% | 1% | 98.2% (active) | -3% | -11% | 98.2% (active) | -31% | -4% | 98.8% (active) | -5% | -11% | 98% (active)
COc1ccc(-c2c(C#N)c(S)n(NS(=O)(=O)c3ccc(C)cc3)c(=O)c2C#N)cc1 | 40% | 89% (active) | 28.8% | 18% | 88% (active) | 69.1% | 34% | 97% (active) | 61% | 48% | 64% | 20% | 58% | 95% (active) | 43.8% | 27% | 69% | 71.5% (active)
O=[N+]([O-])c1cc(Cl)ccc1S(=O)(=O)c1ccccc1 | -19% | 75% (active) | 77.2% (active) | -31% | 30% | 62.1% | -7% | 57% | 78.8% (active) | 22% | 40% | 47.5% | -13% | 79% (active) | 76.6% (active) | -25% | 75% (active) | 79.7% (active)
C=CCc1cc([N+](=O)[O-])ccc1O | -4% | 80% (active) | 76.5% (active) | 1% | 85% (active) | 92.1% (active) | -2% | 87% (active) | 94.6% (active) | -3% | 85% (active) | 88.7% (active) | 3% | 85% (active) | 92.3% (active) | -4% | 93% (active) | 90.8% (active)
CN(C)CC1CCCCCCCCCCCCC(CN(C)C)C1=O (stereo not given) | -18% | 42% | 83.7% (active) | -6% | 22% | 77.8% (active) | -15% | 57% | 95.5% (active) | -23% | 20% | 72.2% (active) | -15% | 46% | 88% (active) | -13% | 87% (active) | 39%
COC(=O)CCN1c2ccccc2Sc2ccccc21 | -14% | 38% | 48.8% | -23% | 21% | 23.1% | -13% | 30% | 47.5% | 31% | 42% | 23.4% | 16% | 62% | 12.1% | -15% | 49% | 64.7%
N#COc1ccc(Oc2ccc(OC#N)cc2)cc1 | -4% | -3% | -12.9% | -30% | 14% | -22.8% | 26% | -3% | 90.2% (active) | -2% | 29% | 25.8% | -5% | 46% | 40% | -12% | -15% | 25.3%
CC(C)OC(=O)C1C=CCc2c(O)ccc(O)c21 (stereo not given) | 8% | 25% | 21.2% | 15% | 24% | 11.8% | 12% | 44% | 61% | 7% | 22% | 65.9% | 4% | 24% | 52% | 11% | 35% | 86.2% (active)
S=c1c2ccccc2[nH]c2ccccc12 | -3% | 86% (active) | 89.2% (active) | -6% | 62% | 63% | -2% | 83% (active) | 60.6% | -7% | 46% | 75.3% (active) | 8% | 33% | 88.8% (active) | -5% | 88% (active) | 85.5% (active)
Clc1ccc(C(CCOc2ccccc2Br)Cn2ccnc2)c(Cl)c1 (stereo not given) | 89% (active) | 98% (active) | 99.7% (active) | 75% (active) | 99% (active) | 99.7% (active) | 82% (active) | 99% (active) | 99.7% (active) | 68% | 99% (active) | 97% (active) | 89% (active) | 99% (active) | 99.7% (active) | 79% (active) | 99% (active) | 95.3% (active)
O=[N+]([O-])C1C2C=CC(C2)[C@H]1c1ccc(Cl)cc1Cl (stereo not given in full) | 28% | 70% (active) | 89.5% (active) | 29% | 85% (active) | 93.2% (active) | 33% | 96% (active) | 92.2% (active) | 15% | 73% (active) | 89% (active) | 52% | 93% (active) | 91.6% (active) | 37% | 89% (active) | 89.2% (active)
